About 83,000 compounds went through this panel and 20% of them were active in at least one assay; those are over-represented in the sample as a whole.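 How to read the values: 0–100, growth inhibition (40 = 60% inhibited); 0, no net growth; -100 to 0, cell death (-40 = 40% of starting cells died; -100 = all dead).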 Activity calls are given as the source filed them. The calls were made as follows: active = growth percent below 10; inactive = the rest.

38 compounds from PubChem BioAssay (NCI) can be followed below.

This experiment has as its system OVCAR-8 ovarian. Put plainly: NCI-60 one-dose screen, 48 h (100 = growth as untreated, 0 = no growth, -100 = all killed). Conditions: 10 µM.
`Cc1ccc(CNC(=O)Cc2ccc3c(c2)CN(C2CCC(=O)NC2=O)C3=O)cc1` (stereo not drawn): the growth is 1.57% (active).

For the compound `CC1(c2ccccc2)NC(=O)N(CC(=O)Nc2ccc(C(=O)/C=C/c3ccc(Br)cc3)cc2)C1=O` (stereo not drawn), the growth was 41.3% (inactive).

In the case of `Cc1ccn2c(C(=O)c3ccccc3)cc(-c3cc(-c4ccc(N(C)C)cc4)c(C#N)c(N)n3)c2c1`, the growth was 15.1% (inactive).

Consider `COc1ccc(C(=O)/C=C/c2cc(C(F)(F)F)cc(C(F)(F)F)c2)cc1S(N)(=O)=O`, for which the growth is -29.8% (active).

Regarding `COc1cccc2nc(Nc3ccc(F)c(NC(=O)c4ccc(CN5CCN(C)CC5)c(C(F)(F)F)c4)c3)ccc12`, the growth is 30.9% (inactive).

Turning to `O=C(CNc1nc(-c2ccccc2)cs1)Nc1ccc([N+](=O)[O-])cc1`, the growth was 17.7% (inactive).

Regarding `COC[C@@H](CC(C)C)N=C1N/C(=C\c2ccc3ncsc3c2)C(=O)N1C`, the growth is 17.6% (inactive).

In the case of `COc1ccsc1/C=N/NC(=O)c1[nH]c2ccc(Br)cc2c1-c1ccccc1`, the growth was -16.2% (active).

For `CCOC(=O)C1NN(c2ccc(S(N)(=O)=O)cc2)c2nc3nc(-c4cccs4)cc(-c4cccs4)c3c(=O)n21` (stereo not drawn), the growth was 86.7% (inactive).

On to `Nc1cc(-c2cccc(C(=O)NCc3ccc4c(c3)OCO4)c2)ccn1`, for which the growth is 103% (inactive).

`O=c1c2ccccc2nc(COc2ccccc2)n1/N=C/c1ccc(N2CCCC2)cc1`: the growth is 99% (inactive).

With `O=C(CNc1nc(-c2ccccc2)cs1)Nc1cccc([N+](=O)[O-])c1`, the growth was -11.1% (active).

For the compound `C#CCNC(=O)[C@]12CCC(C)(C)C[C@H]1C1=CC[C@@H]3[C@@](C)(CCC#N)[C@H](C(=C)C)CC[C@@]3(C)[C@]1(C)CC2`, the growth is 64.2% (inactive).

Take `Cc1ccc(/C(CSc2nnc(-c3c[nH]c4ccccc34)n2-c2ccccc2)=N/O)cc1`: the growth was -27.8% (active).

As to `COC1=C[C@]23CCC(=O)N2CCc2cc4c(cc2[C@@H]3[C@@H]1OC(=O)CCCC(C)C)OCO4`, the growth is 73.9% (inactive).

Turning to `Cc1ccc(-c2nc3ccc(C(=O)N=Nc4c(O)[nH]c5ccc([N+](=O)[O-])cc45)cc3[nH]2)cc1`, the growth was 75.3% (inactive).

For `Cc1ccc(-c2nc(Nc3ccccc3C(=O)O)c3ccccc3n2)cc1`, the growth was 30.5% (inactive).

Consider `CSc1nc(-c2cccc(C)c2)c2cc(-c3ccccc3)n(C)c2n1`, for which the growth was 25.2% (inactive).

For `CN(C)c1ccc(/C=C/C(=O)c2ccc(NC(=O)CN3C(=O)NC(C)(c4ccccc4)C3=O)cc2)cc1` (stereo not drawn), the growth is 67.1% (inactive).

For the compound `COc1cc(/C=C/C(=O)c2ccc(NC(=O)CN3C(=O)NC(C)(c4ccccc4)C3=O)cc2)cc(OC)c1OC` (stereo not drawn), the growth is 10.4% (inactive).

As to `O=C(O)CCCCCCCCCCN1C(=O)/C(=C/c2cnc(-c3ccc(Cl)cc3)s2)SC1=S`, the growth was -2.09% (active).

As for `O=C(Nc1cccc(C(F)(F)F)c1)c1cncc(C#Cc2cnc3cccnn23)c1`, the growth is 41% (inactive).

For the compound `CC1(c2ccccc2)NC(=O)N(CC(=O)Nc2ccc(C(=O)/C=C/c3ccccc3)cc2)C1=O` (stereo not drawn), the growth is 65.1% (inactive).

With `CN1C(=O)N(C)C2SC(N/N=C/c3ccccc3F)=NC21` (stereo not drawn), the growth was 88.4% (inactive).

Consider `COc1ccccc1C(=O)NNC(=O)CSc1nc2c(c(=O)[nH]1)CCCC2`, for which the growth is 109% (inactive).

Consider `CCN1CCN(Cc2ccc(C(=O)Nc3cccc(-c4cn(-c5ccc6oc(=O)ccc6c5)nn4)c3)cc2C(F)(F)F)CC1`, for which the growth is -100% (active).

As to `COc1ccc(CN2[C@H](C(=O)NCc3ccc(C(=O)NO)cc3)Cc3c([nH]c4ccccc34)[C@H]2C2CC2)cc1`, the growth is 39.3% (inactive).

Consider `Cn1c(O)c(N=Nc2nc(-c3cc4ccccc4oc3=O)cs2)c2cc(Br)ccc21`, for which the growth was 79.2% (inactive).

With `[2H]C([2H])([2H])Oc1ccc2ncc(C#Cc3cncc(C(=O)Nc4ccc(CN5CCN(C)CC5)c(C(F)(F)F)c4)c3)n2n1`, the growth is -25.7% (active).

`O=C(c1ccc(Cl)cc1)C1[C@H](c2ccccc2Br)[C@@H](c2ccccc2)NC12C(=O)Nc1ccc(Br)cc12` (stereo partly drawn): the growth was 13.7% (inactive).

Regarding `C=C(C)[C@@H]1CC[C@]2(COP(=O)(OCC)OCC)CC[C@]3(C)[C@H](CC[C@@H]4[C@@](C)(CCCN)[C@H](C(=C)C)CC[C@]43C)[C@@H]12`, the growth was 26% (inactive).

On to `O=C(COc1ccc(NC(=O)Nc2ccc(Cl)cc2)cc1)N=Nc1c(O)[nH]c2ccc([N+](=O)[O-])cc12`, for which the growth was 16.1% (inactive).

Consider `Cc1ccc(/C=C/C(=O)c2ccc(S(=O)(=O)NCCNc3nc(Nc4ccc(F)cc4)nc(N(C)C)n3)cc2)cc1`, for which the growth was 3.72% (active).

Turning to `CCN1CCN(c2ccc(NC(=O)Nc3ccc(-c4cc(C(=O)NC(C)C)c5ncccc5n4)cc3)cc2C(F)(F)F)CC1`, the growth was -83.3% (active).

For `CCOc1ccc(Nc2nc3ccccc3nc2Nc2ccc(OCC)cc2)cc1`, the growth was 58.3% (inactive).

Regarding `O=C(c1ccc(Cl)cc1)C1[C@H](c2ccc(Br)cc2)[C@@H](c2ccccc2)NC12C(=O)Nc1ccc(Br)cc12` (stereo partly drawn), the growth was -56.7% (active).

For `COc1cnc2c(c1)C(=O)c1c-2n(CCCNC(C)C)c(=O)c2cc(OC)c(OC)cc12`, the growth was 37% (inactive).

For `OCCCNc1oc(-c2ccccc2)nc1[P+](c1ccccc1)(c1ccccc1)c1ccccc1`, the growth was 8.02% (active).
